Common to all, as to parameters: scale not given: direction of the effect not stated beside the values
Assay [1] deals with Protein translocase subunit SecA (Escherichia coli (strain K12)) (UniProt P10408). Nature of the assay: Assay to Identify E. coli SecA ATPase Inhibitors. Conditions: 30 µM. In kind it is functional.
The target in assay [2] is T1, Ubiquitin-activating enzyme e1, putative (Leishmania donovani (strain BPK282A1)) (UniProt E9BSI1).
T1 sequence (whole entry): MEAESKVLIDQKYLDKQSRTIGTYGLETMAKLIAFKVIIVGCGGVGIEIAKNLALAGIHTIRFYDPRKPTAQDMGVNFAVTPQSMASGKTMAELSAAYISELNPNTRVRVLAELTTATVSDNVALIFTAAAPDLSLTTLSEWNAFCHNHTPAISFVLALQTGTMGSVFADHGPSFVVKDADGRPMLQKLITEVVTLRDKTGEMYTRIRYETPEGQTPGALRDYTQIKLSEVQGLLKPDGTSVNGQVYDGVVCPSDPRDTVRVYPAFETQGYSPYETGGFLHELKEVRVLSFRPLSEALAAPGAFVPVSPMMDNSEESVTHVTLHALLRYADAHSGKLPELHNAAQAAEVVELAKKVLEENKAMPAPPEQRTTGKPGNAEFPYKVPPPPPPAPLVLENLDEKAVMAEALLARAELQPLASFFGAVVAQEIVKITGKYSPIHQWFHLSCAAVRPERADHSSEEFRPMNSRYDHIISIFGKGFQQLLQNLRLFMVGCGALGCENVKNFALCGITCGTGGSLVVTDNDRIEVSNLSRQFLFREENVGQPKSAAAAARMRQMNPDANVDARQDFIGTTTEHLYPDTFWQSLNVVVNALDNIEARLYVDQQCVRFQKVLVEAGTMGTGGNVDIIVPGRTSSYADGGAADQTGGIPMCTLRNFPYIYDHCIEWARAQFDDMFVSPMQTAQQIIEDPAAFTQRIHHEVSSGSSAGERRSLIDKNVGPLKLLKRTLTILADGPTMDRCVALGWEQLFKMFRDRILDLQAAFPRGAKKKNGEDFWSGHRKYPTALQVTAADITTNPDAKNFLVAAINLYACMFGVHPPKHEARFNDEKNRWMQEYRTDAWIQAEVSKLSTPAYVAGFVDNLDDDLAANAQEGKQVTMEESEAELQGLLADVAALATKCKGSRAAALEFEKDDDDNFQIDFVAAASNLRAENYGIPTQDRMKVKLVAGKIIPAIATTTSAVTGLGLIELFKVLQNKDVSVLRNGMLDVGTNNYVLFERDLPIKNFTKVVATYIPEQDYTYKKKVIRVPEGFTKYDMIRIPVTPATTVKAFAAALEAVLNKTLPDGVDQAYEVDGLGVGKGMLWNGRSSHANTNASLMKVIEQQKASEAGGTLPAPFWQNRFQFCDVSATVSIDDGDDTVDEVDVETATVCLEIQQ
Nature of the assay: Leishmania donovani Ubiquitin Activating Enzyme (LdE1). In kind it is functional. The conditions noted are these: 30 µM.

The target in assay [3] is T2, Aspartate--tRNA(Asp/Asn) ligase (Mycobacterium tuberculosis (strain ATCC 25618 / H37Rv)) (UniProt P9WFW3). Further: in the data most compounds retested in dose-response had high values.
T2 sequence (whole entry): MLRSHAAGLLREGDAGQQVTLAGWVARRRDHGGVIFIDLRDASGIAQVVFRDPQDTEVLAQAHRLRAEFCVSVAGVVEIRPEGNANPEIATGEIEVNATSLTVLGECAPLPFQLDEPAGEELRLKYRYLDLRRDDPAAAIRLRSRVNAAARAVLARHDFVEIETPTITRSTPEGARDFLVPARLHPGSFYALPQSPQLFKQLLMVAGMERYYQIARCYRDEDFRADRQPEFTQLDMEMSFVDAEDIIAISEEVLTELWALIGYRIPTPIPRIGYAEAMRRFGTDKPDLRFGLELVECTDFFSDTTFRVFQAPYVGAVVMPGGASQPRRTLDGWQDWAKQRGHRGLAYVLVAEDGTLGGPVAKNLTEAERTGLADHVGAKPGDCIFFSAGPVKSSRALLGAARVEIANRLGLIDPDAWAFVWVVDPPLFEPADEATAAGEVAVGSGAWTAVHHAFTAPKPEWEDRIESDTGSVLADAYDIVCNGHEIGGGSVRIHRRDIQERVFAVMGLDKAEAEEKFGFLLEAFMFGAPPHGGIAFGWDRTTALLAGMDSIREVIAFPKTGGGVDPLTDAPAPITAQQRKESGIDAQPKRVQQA
Nature of the assay: Assay for Asp RNA synthetase-1 from Mycobacterium tuberculosis. In kind it is functional. Conditions: 30 µM.

Assay [4] addresses AMP-activated protein kinase, AMPK (Homo sapiens) (UniProt P54646+O43741+P54619+Q9UGJ0+Q9Y478+Q13131+Q9UGI9). Kind of assay: AMP-dependent Kinase enzyme assay. An in vitro enzyme assay that detects ADP turnover that is directly proportional to AMPK activity. This uses naive AMPK that is activated during the assay with MK-8722. In kind it is functional. The conditions noted are these: 30 µM.

Assay [5] addresses Sialic acid-binding Ig-like lectin 9 (Homo sapiens) (UniProt Q9Y336). Kind of assay: Hs-Siglec9 ALPHAscreen SOP 20170721. The conditions noted are these: 10 µM.
For another assay, the system named is Trypanosoma cruzi. Kind of assay: Trypanosoma cruzi phosphomannomutase and mannose-1-phosphate guanylyltransferase assay. In kind it is functional. The conditions noted are these: 10 µM.
Assay [6] addresses T3, Arginase-2, mitochondrial (Homo sapiens) (UniProt P78540).
T3 sequence (whole entry): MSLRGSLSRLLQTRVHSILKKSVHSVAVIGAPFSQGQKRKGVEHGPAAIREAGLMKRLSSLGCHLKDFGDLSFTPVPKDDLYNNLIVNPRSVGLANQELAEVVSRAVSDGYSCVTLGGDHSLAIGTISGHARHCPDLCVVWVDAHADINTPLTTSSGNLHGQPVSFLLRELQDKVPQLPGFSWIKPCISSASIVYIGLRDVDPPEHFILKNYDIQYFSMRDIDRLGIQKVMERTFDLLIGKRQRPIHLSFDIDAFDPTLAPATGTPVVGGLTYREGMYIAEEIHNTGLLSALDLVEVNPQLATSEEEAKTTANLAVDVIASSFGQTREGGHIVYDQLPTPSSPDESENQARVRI
Nature of the assay: in vitro enzyme assay to detect the production of urea directly proportional to the activity of Arginase II. Further: in the data most compounds retested in dose-response had high values. In kind it is functional. The conditions noted are these: 33.3 µM.

Assay [7] addresses T4, Proteasome subunit beta (Trypanosoma cruzi) (UniProt O96673).
T4 sequence (whole entry): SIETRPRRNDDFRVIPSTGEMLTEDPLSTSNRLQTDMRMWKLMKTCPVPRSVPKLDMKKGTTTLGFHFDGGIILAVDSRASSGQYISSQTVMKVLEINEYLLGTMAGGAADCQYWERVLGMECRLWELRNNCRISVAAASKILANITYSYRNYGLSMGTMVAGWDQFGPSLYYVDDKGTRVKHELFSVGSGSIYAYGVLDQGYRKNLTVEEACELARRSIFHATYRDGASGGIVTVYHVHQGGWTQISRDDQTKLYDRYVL
Kind of assay: Trypanosoma cruzi proteasome chymotrypsin-like activity (TcProtChymo) assay. Further: in the data most compounds retested in dose-response had high values. It counts as functional. The conditions noted are these: 9.37 µM.

The species entered for a further assay is Homo sapiens. Kind of assay: To identify inhibition of the IFN signalling (Jak-Stat) pathway via expression of an eGFP reporter gene under the control of an IFN-stimulated response element (ISRE) containing MxA promoter. It counts as functional. The conditions noted are these: 30 µM. For orientation: Reporter assays use an easily measured gene product as a stand-in for the process of interest.

The target of assay [8] is Shiga toxin 2 (Escherichia coli O157:H7) (UniProt P09385+P09386). Nature of the assay: E. coli 0.157:H7 Shiga Toxin SOP - stx2 screening assay. In kind it is functional. Conditions: 30 µM.
Assay [9] concerns the target T5, Tyrosyl-tRNA synthetase, putative (Trypanosoma cruzi (strain CL Brener)) (UniProt Q4DSP6).
T5 sequence (whole entry): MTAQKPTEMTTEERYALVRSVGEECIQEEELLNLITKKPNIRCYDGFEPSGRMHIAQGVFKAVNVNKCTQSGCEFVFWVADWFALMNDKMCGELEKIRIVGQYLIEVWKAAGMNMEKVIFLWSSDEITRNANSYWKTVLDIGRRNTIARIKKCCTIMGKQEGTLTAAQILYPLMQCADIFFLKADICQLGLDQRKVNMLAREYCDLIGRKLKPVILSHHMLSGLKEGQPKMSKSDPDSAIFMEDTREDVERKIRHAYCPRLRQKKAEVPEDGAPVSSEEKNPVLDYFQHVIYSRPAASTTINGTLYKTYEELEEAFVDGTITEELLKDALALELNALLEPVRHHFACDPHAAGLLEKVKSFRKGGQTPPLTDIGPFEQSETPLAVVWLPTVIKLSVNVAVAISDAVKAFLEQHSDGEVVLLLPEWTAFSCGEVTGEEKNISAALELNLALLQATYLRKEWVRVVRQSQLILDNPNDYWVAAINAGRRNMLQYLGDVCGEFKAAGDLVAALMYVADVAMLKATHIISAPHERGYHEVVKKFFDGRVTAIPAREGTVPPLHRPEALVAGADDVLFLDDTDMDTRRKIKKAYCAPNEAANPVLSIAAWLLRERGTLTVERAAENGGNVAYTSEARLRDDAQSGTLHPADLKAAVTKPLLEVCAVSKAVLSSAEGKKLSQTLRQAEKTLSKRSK
Nature of the assay: Trypanosoma cruzi tyrosyl tRNA synthetase (TcYRS) _High Tyrosine SOP. Further: in the data most compounds retested in dose-response had high values. It counts as functional. The conditions noted are these: 30 µM.

The target of assay [10] is T5, Tyrosyl-tRNA synthetase, putative (Trypanosoma cruzi (strain CL Brener)). Nature of the assay: Trypanosoma cruzi tyrosyl tRNA synthetase (TcYRS) SOP. The conditions noted are these: 30 µM. It counts as functional.
Assay [11] addresses Chromo domain-containing protein 1 (Saccharomyces cerevisiae (strain ATCC 204508 / S288c) (Baker's yeast)) (UniProt P32657). Nature of the assay: ScCHD-1 Enzyme Inhibition Assay. Further: in the data most compounds retested in dose-response had high values. It counts as functional. Conditions: 30 µM.

For some assays here: Measured potencies and affinities stand elsewhere.

Chain of Protein translocase subunit SecA (Escherichia coli (strain K12)) (P10408 whole entry): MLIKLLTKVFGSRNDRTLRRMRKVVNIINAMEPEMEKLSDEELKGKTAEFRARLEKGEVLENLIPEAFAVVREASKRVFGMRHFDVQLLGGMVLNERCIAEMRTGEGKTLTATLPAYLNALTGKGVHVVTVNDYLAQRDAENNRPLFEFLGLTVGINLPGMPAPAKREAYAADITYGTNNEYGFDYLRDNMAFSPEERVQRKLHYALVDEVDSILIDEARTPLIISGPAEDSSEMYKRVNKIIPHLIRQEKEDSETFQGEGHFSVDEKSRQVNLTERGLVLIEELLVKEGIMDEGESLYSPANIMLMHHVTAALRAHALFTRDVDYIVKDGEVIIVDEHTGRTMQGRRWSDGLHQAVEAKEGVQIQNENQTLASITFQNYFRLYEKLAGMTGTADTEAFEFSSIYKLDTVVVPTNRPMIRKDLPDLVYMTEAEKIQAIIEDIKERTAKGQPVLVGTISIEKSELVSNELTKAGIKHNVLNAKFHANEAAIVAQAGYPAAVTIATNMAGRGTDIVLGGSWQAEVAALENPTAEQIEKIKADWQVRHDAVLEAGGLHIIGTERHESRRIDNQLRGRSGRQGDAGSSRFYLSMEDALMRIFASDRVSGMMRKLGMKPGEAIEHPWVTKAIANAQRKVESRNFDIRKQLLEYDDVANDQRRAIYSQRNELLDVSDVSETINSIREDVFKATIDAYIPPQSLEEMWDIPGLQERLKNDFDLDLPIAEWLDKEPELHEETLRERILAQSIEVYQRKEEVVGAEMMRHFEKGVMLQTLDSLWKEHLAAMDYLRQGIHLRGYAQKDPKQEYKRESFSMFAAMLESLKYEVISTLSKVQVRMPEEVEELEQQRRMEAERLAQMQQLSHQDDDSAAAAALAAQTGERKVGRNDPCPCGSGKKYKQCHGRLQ
Chain of Sialic acid-binding Ig-like lectin 9 (Homo sapiens) (Q9Y336 whole entry): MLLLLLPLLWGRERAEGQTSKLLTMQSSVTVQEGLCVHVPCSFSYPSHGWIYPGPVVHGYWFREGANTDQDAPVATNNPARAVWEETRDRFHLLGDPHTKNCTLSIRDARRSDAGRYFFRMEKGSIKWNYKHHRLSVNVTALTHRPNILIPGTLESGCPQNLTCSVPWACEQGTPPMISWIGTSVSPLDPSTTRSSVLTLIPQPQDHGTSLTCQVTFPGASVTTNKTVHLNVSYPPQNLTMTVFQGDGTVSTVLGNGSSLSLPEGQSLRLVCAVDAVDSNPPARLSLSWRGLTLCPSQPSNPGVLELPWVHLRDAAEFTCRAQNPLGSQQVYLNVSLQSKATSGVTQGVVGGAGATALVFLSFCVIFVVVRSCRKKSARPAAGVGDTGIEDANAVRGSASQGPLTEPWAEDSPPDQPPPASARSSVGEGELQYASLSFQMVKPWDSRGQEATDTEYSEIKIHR
Chain of Chromo domain-containing protein 1 (Saccharomyces cerevisiae (strain ATCC 204508 / S288c) (Baker's yeast)) (P32657 whole entry, the tested form may be a part): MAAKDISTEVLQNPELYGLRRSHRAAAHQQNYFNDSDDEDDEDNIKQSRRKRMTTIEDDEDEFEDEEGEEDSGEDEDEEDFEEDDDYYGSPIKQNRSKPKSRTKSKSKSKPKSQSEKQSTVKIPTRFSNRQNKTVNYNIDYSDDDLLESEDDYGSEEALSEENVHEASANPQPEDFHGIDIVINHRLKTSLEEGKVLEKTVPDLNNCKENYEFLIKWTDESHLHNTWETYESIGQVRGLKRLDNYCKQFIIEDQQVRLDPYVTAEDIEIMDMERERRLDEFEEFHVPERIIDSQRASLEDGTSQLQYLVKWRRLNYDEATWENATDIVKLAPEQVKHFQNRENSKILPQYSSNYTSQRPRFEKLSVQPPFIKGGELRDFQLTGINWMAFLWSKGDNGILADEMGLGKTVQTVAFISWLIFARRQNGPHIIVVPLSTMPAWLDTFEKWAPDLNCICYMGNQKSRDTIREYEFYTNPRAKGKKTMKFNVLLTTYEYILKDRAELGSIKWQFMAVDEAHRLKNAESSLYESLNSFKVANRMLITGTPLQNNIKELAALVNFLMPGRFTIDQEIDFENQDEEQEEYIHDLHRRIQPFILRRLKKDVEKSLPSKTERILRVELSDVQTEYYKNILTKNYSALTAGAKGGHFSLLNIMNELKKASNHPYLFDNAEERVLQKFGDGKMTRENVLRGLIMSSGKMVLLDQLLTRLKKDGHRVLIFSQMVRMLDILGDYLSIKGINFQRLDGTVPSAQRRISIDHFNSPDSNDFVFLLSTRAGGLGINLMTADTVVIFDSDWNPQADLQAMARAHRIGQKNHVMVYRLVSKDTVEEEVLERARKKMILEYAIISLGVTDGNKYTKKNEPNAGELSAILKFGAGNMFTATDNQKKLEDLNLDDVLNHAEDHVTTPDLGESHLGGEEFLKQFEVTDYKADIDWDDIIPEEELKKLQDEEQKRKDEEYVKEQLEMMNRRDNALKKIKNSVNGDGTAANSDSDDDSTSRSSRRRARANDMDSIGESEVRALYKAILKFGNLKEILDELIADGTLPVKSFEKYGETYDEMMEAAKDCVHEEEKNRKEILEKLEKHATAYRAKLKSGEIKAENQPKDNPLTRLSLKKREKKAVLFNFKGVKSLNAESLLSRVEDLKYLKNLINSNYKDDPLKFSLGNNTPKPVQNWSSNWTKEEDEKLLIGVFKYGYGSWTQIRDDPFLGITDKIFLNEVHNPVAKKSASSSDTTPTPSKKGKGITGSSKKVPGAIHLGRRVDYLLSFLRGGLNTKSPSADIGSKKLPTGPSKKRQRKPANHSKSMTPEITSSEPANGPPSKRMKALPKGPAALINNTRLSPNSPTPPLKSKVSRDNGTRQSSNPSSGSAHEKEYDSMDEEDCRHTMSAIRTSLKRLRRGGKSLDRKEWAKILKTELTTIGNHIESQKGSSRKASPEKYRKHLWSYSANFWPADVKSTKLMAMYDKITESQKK

As for `CN(C)c1ncc2c(n1)C1(CCN(Cc3ccccc3)C1)COC2` (stereo not given), the Percent Effect in assay [1] was -2.14%; in assay [2] it was -5.48%; in assay [3] it was -5.72%; in assay [4], 3.1%; in assay [5], 1.95%; with Trypanosoma cruzi it was 2.78%. Further, the Percent Effect is 1.2% in [6]; 10.9% in assay [7]; -0.512% in the assay listed under Homo sapiens; -67% in assay [8]; 5.21% in [9]; 3.7% in assay [10]. For the same compound, the Percent Effect in [11] is -6.91%.
For the compound `O=C(Cc1ccccn1)N1CCN2C[C@H](Oc3cccc(F)c3)C[C@H]2C1`, the Percent Effect in assay [1] was -3.38%; in assay [2], 0%; in assay [3], 9.34%; in assay [4], 1.39%; in [5] it was -4.03%; in the assay on Trypanosoma cruzi it was 1.07%. In addition, the Percent Effect in [6] was -1.59%; in assay [7], 1.84%; in the assay listed under Homo sapiens it was 18.6%; in assay [8], -10.5%; in [9], -2.16%; in assay [10], -5.13%. Moreover, the Percent Effect in assay [11] is -1.68%.
For `Cn1cc(N2CCC3(CCN(Cc4cccnc4)C3)C2=O)cn1` (stereo not given), the Percent Effect in [1] is 1.77%; in [2], 5.41%; in assay [3] it was -4.84%; in assay [4], 7.18%; in [5], -13.3%; in the assay with Trypanosoma cruzi it was -4.79%. In addition, the Percent Effect in assay [6] was 1.59%; in assay [7] it was 25.1%; in the assay filed under Homo sapiens, 2.62%; in [8], -17%; in assay [9], 0%; in assay [10], 10.3%. In addition, the Percent Effect in assay [11] is -1.3%.
`c1cncc(N2CCOCC3(CCCN(Cc4cccs4)C3)C2)c1` (stereo not given): the Percent Effect in assay [1] is -5.18%; in assay [2], 13.5%; in assay [3] it was 2.95%; in assay [4] it was 5.95%; in [5], -1.9%; in the assay on Trypanosoma cruzi it was -0.293%. Also, the Percent Effect in assay [6] was determined as 2.23%; in assay [7], 10.3%; in the assay listed under Homo sapiens it was 4.59%; in [8], 14.1%; in assay [9], 8.65%; in assay [10], 15.4%. For the same compound, the Percent Effect in [11] is -1.37%.
Regarding `CC[C@H](N)Cn1nc(-c2cccs2)oc1=O`, the Percent Effect was -1.83% in [1]; 9.46% in assay [2]; 7.37% in assay [3]; 12% in [4]; -5.1% in assay [5]; -1.98% in the assay with Trypanosoma cruzi. In addition, the Percent Effect in [6] was -1.62%; in [7] it was 16.7%; in the assay filed under Homo sapiens it was 2.87%; in assay [8], 5.59%; in [9], 1.07%; in assay [10], 3.9%. The Percent Effect in assay [11] is -13.2%.

For the origin of these results see ChEMBL document CHEMBL3988442, “University of Dundee, Small-Polar-MMV Screening Library” (2021).
